# Measured values: PubChem BioAssay (NCATS)
# Values joined by “and” are separate entries in the source; they are usually repeats but may differ in a detail not shown here. Equal entries are not always repeated. Results filed as inconclusive are left out. A structure can be active in one record and inactive in another. A number with no mark means an inactive call. Active and inactive are the calls of the source. Calls follow the shape of the dose curve; as a rule, active = well fitted inhibition curve with a large enough effect; inconclusive = small, poorly fitted or top-dose-only effect; inactive = flat fitted curve, though single readings scatter.
# How the values were obtained:
# [1] = test system: CRL-7250; experiment: Cytotoxic Profiling of Annotated Libraries Using Quantitative High-Throughput Screening (AID 1296008); conditions: Five cell lines viability, CellTiter-Glo ATP luminescence, 48-72 h; max response: hits give low values; as to max response: % is scaled to controls: 0 for no effect and ±100 for the full control effect
# Outline: (§1)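 Cells exposed to compounds for 48 or 72 hr at 37 degrees Celsius. Viability read as ATP-coupled luminescence with CellTiter-Glo after 10 min at room temperature.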
# [2] = test system: HEK293; experiment: as above; conditions: Five cell lines viability, CellTiter-Glo ATP luminescence, 48-72 h; max response: hits give low values
# Outline: as §1
# [3] = test system: PC15; experiment: qHTS profiling for inhibitors of Plasmodium falciparum proliferation (AID 504749); conditions: P. falciparum in erythrocytes, SYBR Green DNA, 72 h; series mostly up to 28.7 µM
# Outline: (§2)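 P. falciparum-infected erythrocytes (0.3% parasitemia, 2.5% hematocrit) incubated with compound 72 h at 37 C, 5% CO2. Parasite DNA detected by SYBR Green after lysis, overnight at room temperature; normalised to 0.29 uM artemisinin and DMSO.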
# [4] = test system: PC26; experiment: as above; conditions: P. falciparum in erythrocytes, SYBR Green DNA, 72 h; series mostly up to 28.7 µM
# Outline: as §2
# [5] = test system: PC49; experiment: as above; conditions: P. falciparum in erythrocytes, SYBR Green DNA, 72 h; series mostly up to 28.7 µM
# Outline: as §2
# [6] = test system: SC27B; experiment: as above; conditions: P. falciparum in erythrocytes, SYBR Green DNA, 72 h; series mostly up to 28.7 µM
# Outline: as §2
# [7] = test system: TAB109; experiment: as above; conditions: P. falciparum in erythrocytes, SYBR Green DNA, 72 h; series mostly up to 28.7 µM
# Outline: as §2
# [8] = test system: TAB113; experiment: as above; conditions: P. falciparum in erythrocytes, SYBR Green DNA, 72 h; series mostly up to 28.7 µM
# Outline: as §2
# [9] = test system: TAB165; experiment: as above; conditions: P. falciparum in erythrocytes, SYBR Green DNA, 72 h; series mostly up to 28.7 µM
# Outline: as §2
# [10] = test system: W2; experiment: as above; conditions: P. falciparum in erythrocytes, SYBR Green DNA, 72 h; series mostly up to 28.7 µM
# Outline: as §2
# Also: nearly all actives have a fitted effect of over 60% in size.
# Potency is read from the fitted curve at half-maximal effect.
smiles,measurement,setting,value
C[C@H](NC(=O)Cc1cc(F)cc(F)c1)C(=O)N[C@@H]1C(=O)N(C)c2ccccc2-c2ccccc21,outcome,[1],inactive
same,max response,[2],-10.7%
COc1ccc(-c2c(-c3ccc(O)cc3O)n[nH]c2C)cc1,Potency,[1],30.3 µM (active)
same,Potency,[2],27 µM (active)
CCOc1ccc(Cc2cc([C@@H]3O[C@H](CO)[C@@H](O)[C@H](O)[C@@H]3O)ccc2Cl)cc1,max response,[1],-1.42%
same,max response,[2],1.73%
CC[C@H](Nc1ncnc2nc[nH]c12)c1nc2cccc(F)c2c(=O)n1-c1ccccc1,max response,[1],-4.35%
same,Potency,[2],23.5 µM (active)
CN[C@@H](C)C(=O)N[C@H]1CCCC[C@H]2CC[C@@H](C(=O)N[C@@H](c3ccccc3)c3cn(CCCCc4ccc(CCCCn5cc([C@@H](NC(=O)[C@@H]6CC[C@@H]7CCCC[C@H](NC(=O)[C@H](C)NC)C(=O)N76)c6ccccc6)nn5)cc4)nn3)N2C1=O,max response,[1],-4.97%
same,outcome,[2],inactive
CC[C@@H](C)[C@H](NC(=O)[C@H](CC1CCCCC1)NC(=O)c1ccno1)C(=O)N1CCC2(CCc3ccccc32)CC1,max response,[1],-8.58% and -11.9%
same,max response,[2],-11.2%
CCC(C)n1ncn(-c2ccc(N3CCN(c4ccc(OC[C@H]5CO[C@](Cn6cncn6)(c6ccc(Cl)cc6Cl)O5)cc4)CC3)cc2)c1=O (stereo partly specified),max response,[1],-2.71%
same,Potency,[2],2.82 µM (active)
CC(C)(N)C(=O)N[C@H](COCc1ccccc1)C(=O)N1CCC2(CC1)CN(S(C)(=O)=O)c1ccccc12,max response,[1],-61%
same,Potency,[2],23.5 µM (active)
COc1ccc(-c2ccc3c(N4CCOC[C@H]4C)nc(N4CCOC[C@H]4C)nc3n2)cc1CO,Potency,[1],0.0093 µM (active)
same,Potency,[2],0.0166 µM (active)
COc1ccccc1-c1cccc(-c2c(O)c3cc(C#N)c(Cl)cc3[nH]c2=O)c1,Potency,[1],8.55 µM (active)
same,Potency,[2],3.4 µM (active)
CCn1c(-c2nonc2N)nc2cnc(Oc3cccc(NC(=O)c4ccc(OCCN5CCOCC5)cc4)c3)cc21,Potency,[1],20.9 µM (active)
same,Potency,[2],11.8 µM (active)
O=C(O)CCc1ccc(NCc2cccc(Oc3ccccc3)c2)cc1,max response,[1],4.81%
same,outcome,[2],inactive
O=C(Nc1nc2ccccc2n1CCN1CCOCC1)c1cccc([N+](=O)[O-])c1,outcome,[1],inactive
same,outcome,[2],inactive
CNCc1ccc(-c2[nH]c3cc(F)cc4c3c2CCNC4=O)cc1,outcome,[1],inactive
same,Potency,[2],11.6 µM (active)
COc1ccc(COc2cc3oc(=O)c4cc(C(C)O)ccc4c3cc2OC)cc1 (stereo unspecified),Potency,[1],10.5 µM (active)
same,Potency,[2],14.8 µM (active)
Cc1csc(NC(=O)c2sc3nc4c(c(C(F)(F)F)c3c2N)CCC4)n1,max response,[1],-0.546% and -0.36%
same,max response,[2],-22.1%
O=C(O)COCCN1CCN(C(c2ccccc2)c2ccc(Cl)cc2)CC1 (stereo unspecified),max response,[1],-0.386%
same,max response,[2],0.378% and -0.675%
O=C(Nc1ccc(F)c(C(F)(F)F)c1)Nc1nnc(-c2ccncc2)s1,max response,[1],2.14%
same,max response,[2],-22.6% and -26.4%
OC(CCN1CCCCC1)(c1ccccc1)C1CC2C=CC1C2 (stereo unspecified),outcome,[1],inactive
same,outcome,[2],inactive
Cc1n[nH]c(C)c1Cc1sc2c(c1C(=O)N1C[C@H](O)CO1)c(=O)n(C)c(=O)n2CC(C)C,max response,[1],-7.94%
same,Potency,[2],0.184 µM (active)
Cc1cc([C@@H](C)Nc2ccccc2C(=O)O)c2nc(N3CCOCC3)cc(=O)n2c1,Potency,[1],3.82 µM (active)
same,Potency,[2],19.1 µM (active)
CCN(c1ccccc1)c1cc(NC)[n+](C)c(C)n1,max response,[1],-1.6%
same,max response,[2],1.35%
Cc1cc(SCc2sc(-c3ccc(C(F)(F)F)cc3)nc2C)ccc1OCC(=O)O,max response,[1],-3.25%
same,max response,[2],3.06% and 3.28%
CNC(=O)c1ccccc1Sc1ccc2c(/C=C/c3ccccn3)n[nH]c2c1,Potency,[1],5.8 µM (active)
same,Potency,[2],23.7 µM (active) and 14.6 µM (active)
CO[C@@H]1[C@H](N(C)C(=O)c2ccccc2)C[C@H]2O[C@]1(C)n1c3ccccc3c3c4c(c5c6ccccc6n2c5c31)C(=O)NC4,Potency,[1],1.48 µM (active)
same,Potency,[2],8.33 µM (active)
CN(C)C(=O)c1ccc(S(=O)(=O)c2ccc(NC(=O)[C@@](C)(O)C(F)(F)F)c(Cl)c2)cc1,Potency,[1],5.26 µM (active) and 5.8 µM (active)
same,Potency,[2],3.72 µM (active)
CCCC(CCC)C(=O)O,max response,[1],-7.38% and -1.13%
same,max response,[2],-7.93% and 2.58%
NC(=O)c1ccc(I)c([N+](=O)[O-])c1,max response,[1],1.49%
same,outcome,[2],inactive
COCC(=O)NCC=Cc1ccc2ncnc(Nc3ccc(Oc4ccc(C)nc4)c(C)c3)c2c1,Potency,[1],23.5 µM (active)
same,Potency,[2],13.2 µM (active)
CC(C)(Sc1ccc(CCN(CCCCC2CCCCC2)C(=O)NC2CCCCC2)cc1)C(=O)O,max response,[1],-21.5% and -0.943%
same,max response,[2],4.49%
C[C@]12CCC(=O)C=C1CC[C@@H]1[C@@H]2[C@@H](O)C[C@@]2(C)[C@H]1CC[C@]2(O)C(=O)CO,max response,[1],3.48%
same,max response,[2],-3.59%
Cn1cc(-c2ccc3nnc(C(F)(F)c4ccc5ncccc5c4)n3n2)cn1,max response,[1],-14.4%
same,max response,[2],-1.08%
CS(=O)(=O)c1ccc(C(=O)Nc2ccc(Cl)c(-c3ccccn3)c2)c(Cl)c1,max response,[1],-4.31% and 3.97%
same,max response,[2],-6.21%
Cc1cnc(Nc2ccc(OCCN3CCCC3)cc2)nc1Nc1cccc(S(=O)(=O)NC(C)(C)C)c1,Potency,[1],3.72 µM (active)
same,Potency,[2],5.17 µM (active)
same,max response,[2],0.504%
COc1cc(Nc2ncc3c(n2)-c2ccc(Cl)cc2C(c2c(F)cccc2OC)=NC3)ccc1C(=O)O,Potency,[1],20.6 µM (active)
same,Potency,[2],23.1 µM (active)
same,max response,[2],-33.7%
CCCc1nn(C)c2c(=O)[nH]c(-c3cc(S(=O)(=O)N4CCN(C)CC4)ccc3OCC)nc12,Potency,[3],inactive
same,Potency,[4],inactive
same,Potency,[5],inactive
same,Potency,[6],inactive
same,Potency,[7],inactive
same,Potency,[8],inactive
same,Potency,[9],inactive
same,max response,[1],-31.4% and 2.3%
same,Potency,[2],18.7 µM (active)
NCCCC(N)(C(=O)O)C(F)F (stereo unspecified),Potency,[3],inactive
same,Potency,[4],inactive
same,Potency,[5],inactive
same,Potency,[6],inactive
same,Potency,[7],inactive
same,Potency,[8],inactive
same,Potency,[9],inactive
same,Potency,[10],inactive
same,max response,[1],-1.33% and -4.78%
same,max response,[2],-1.85% and -25.2%
CC(C)(C)NCC(O)c1ccc(O)c(CO)c1 (stereo unspecified),max response,[1],-2.87% and 2.98%
same,max response,[2],-5.93% and 0.072%
OC(CN1CCC(Cc2ccc(F)cc2)CC1)c1ccc(Cl)cc1 (stereo unspecified),Potency,[3],2 µM (active)
same,Potency,[4],1.51 µM (active)
same,Potency,[5],1.58 µM (active)
same,Potency,[6],1.58 µM (active)
same,Potency,[7],1.78 µM (active)
same,Potency,[8],1.41 µM (active)
same,Potency,[9],1.26 µM (active)
same,Potency,[10],0.379 µM (active)
same,max response,[1],0.243% and -6.71%
same,max response,[2],-10.6% and 0.0097%
Cc1cc(C=c2sc3nc4ccccc4n3c2=O)c(C)n1-c1ccccc1,max response,[1],-1.5%
same,max response,[2],-0.0904%
Clc1cccc(Cl)c1NC1=NCCN1,Potency,[3],inactive
same,Potency,[4],inactive
same,Potency,[5],inactive
same,Potency,[6],inactive
same,Potency,[7],inactive
same,Potency,[8],inactive
same,Potency,[9],inactive
same,Potency,[10],inactive
same,max response,[1],0.663% and -4.74%
same,max response,[2],-3.7% and -4.57%
NNCCc1ccccc1,Potency,[3],inactive
same,Potency,[4],inactive
same,Potency,[5],inactive
same,Potency,[6],inactive
same,Potency,[7],inactive
same,Potency,[8],inactive
same,outcome,[1],inactive
same,max response,[2],-15.3%
N=c1nc(N2CCCCC2)cc(N)n1O,Potency,[3],inactive
same,Potency,[4],inactive
same,Potency,[5],inactive
same,Potency,[6],inactive
same,Potency,[7],inactive
same,Potency,[8],inactive
same,Potency,[9],inactive
same,Potency,[10],inactive
same,max response,[1],-9.52% and -1.74%
same,max response,[2],3.36%
same,outcome,[2],inactive
Nc1nc2[nH]cc(CCc3ccc(C(=O)N[C@@H](CCC(=O)O)C(=O)O)cc3)c2c(=O)[nH]1,max response,[1],-1.95%
same,Potency,[2],1.48 µM (active)
COc1ccc(-c2oc3cc(OC)ccc3c2C(=O)c2ccc(C#N)cc2)cc1,outcome,[1],inactive
same,outcome,[2],inactive
COc1ccccc1[C@H](c1cccc2ccccc12)[C@@](C)(C#N)C(=O)N1CCC(c2cccc(C(F)(F)F)c2)CC1,Potency,[1],26.4 µM (active)
same,Potency,[2],13.2 µM (active)
CCOc1ccn(-c2ccc(F)cc2)c(=O)c1C(=O)Nc1ccc(Oc2ccnc(N)c2Cl)c(F)c1,max response,[1],-27.8%
same,Potency,[2],26.4 µM (active)
Cc1cnc(NC(=O)C2=C(O)c3ccccc3S(=O)(=O)N2C)s1,outcome,[1],inactive
same,max response,[2],-0.932%
same,outcome,[2],inactive
CC(=O)Oc1ccccc1C(=O)O,Potency,[3],inactive
same,Potency,[5],inactive
same,Potency,[6],inactive
same,Potency,[7],inactive
same,Potency,[8],inactive
same,Potency,[9],inactive
same,Potency,[10],inactive
same,max response,[1],0.351% and -4.5%
same,max response,[2],1.6%
same,outcome,[2],inactive
C[C@]12CC[C@H](O)CC1=CC[C@@H]1[C@H]2CC[C@]2(C)C(c3cccnc3)=CC[C@H]12,outcome,[1],inactive
same,max response,[2],-4.02%
O=c1[nH]cnc2[nH]ncc12,Potency,[3],inactive
same,Potency,[4],inactive
same,Potency,[5],inactive
same,Potency,[6],inactive
same,Potency,[7],inactive
same,Potency,[8],inactive
same,Potency,[9],inactive
same,Potency,[10],inactive
same,max response,[1],2.71% and -1.4%
same,max response,[2],-10.4%
CNC[C@H](O)c1cccc(O)c1,Potency,[3],inactive
same,Potency,[4],inactive
same,Potency,[5],inactive
same,Potency,[6],inactive
same,Potency,[7],inactive
same,Potency,[8],inactive
same,Potency,[9],inactive
same,max response,[1],-1.79% and -10.1%
same,max response,[2],1.65% and -9.71%
